A selection: hits, their analogues and other compounds. The true share with any hit is near 5.7%.
ClpP mod – qHTS Assay for Activators of ClpP | Potency, µM (titrated, usually from 57.5 µM), inactives show at the highest dose activity change, negative = active | AID 651965, 2013 | 1.9% of 340,000 active | purified B. subtilis ClpP, FRET peptide cleavage, 20 min; active = well fitted falling curve with a large enough effect; inconclusive = small, poorly fitted or top-dose-only effect; inactive = no such curve, though single readings can be large or run the other way; also: potency is read from the fitted curve at half-maximal effect; the source files actives as falling curves though it sought activators and does not explain the sign; nearly all actives have a fitted effect of over 65% in size
Target sequence (P80244 whole entry, looked up): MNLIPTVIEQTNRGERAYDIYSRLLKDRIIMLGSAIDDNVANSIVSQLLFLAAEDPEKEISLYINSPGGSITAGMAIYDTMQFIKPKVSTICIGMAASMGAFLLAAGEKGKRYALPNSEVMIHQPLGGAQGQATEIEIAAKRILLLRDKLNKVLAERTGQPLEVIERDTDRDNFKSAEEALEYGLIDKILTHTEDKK
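Purified B. subtilis ClpP, 10 microg/mL final in Tris/HCl pH8 with KCl, BSA, glycerol and Tween-20, cleaved an Abz/nitrotyrosine-quenched decapeptide. Fluorescence (ex 320, em 430) was read at 0 and 20 min at room temperature. Delta was normalized to 5.8 microM ADEP and DMSO/no-enzyme controls.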
GLP1R cytotox – qHTS of GLP-1 Receptor Inverse Agonists: Cytotox Screen; HEK293 cAMP-luciferase reporter cells, luminescence, 24 h; Potency, µM (series often up to 38.3 µM), for inactives: top-dose activity change, negative = inhibition, hits mostly inhibitors; 0.13% of 410,000 active;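 also: loss of luciferase light is scored as toxicity; potency is read from the fitted curve at half-maximal effect; % is scaled to controls: 0 for no effect and ±100 for the full control effect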
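To flag toxic compounds, the library was rerun on cells for 24 hr at 37 deg C and 5% CO2. Viability-linked luminescence was captured 12 min after adding luciferase detection reagent.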
GLP-1R agonist – qHTS of GLP-1 Receptor Agonists; Potency, µM (doses to about 45.6 µM), inactives show at the highest dose activation, actives largely listed as activators; Glucagon-like peptide 1 receptor (Homo sapiens), P43220; 0.007% of 380,000 active; HEK293 GLP-1R CRE-luciferase, luminescence, 4-6 h; cells express a hypersensitive GLP-1R form; also: potency is read from the fitted curve at half-maximal effect; % of control where 0% means no effect
Target sequence (P43220 whole entry, looked up): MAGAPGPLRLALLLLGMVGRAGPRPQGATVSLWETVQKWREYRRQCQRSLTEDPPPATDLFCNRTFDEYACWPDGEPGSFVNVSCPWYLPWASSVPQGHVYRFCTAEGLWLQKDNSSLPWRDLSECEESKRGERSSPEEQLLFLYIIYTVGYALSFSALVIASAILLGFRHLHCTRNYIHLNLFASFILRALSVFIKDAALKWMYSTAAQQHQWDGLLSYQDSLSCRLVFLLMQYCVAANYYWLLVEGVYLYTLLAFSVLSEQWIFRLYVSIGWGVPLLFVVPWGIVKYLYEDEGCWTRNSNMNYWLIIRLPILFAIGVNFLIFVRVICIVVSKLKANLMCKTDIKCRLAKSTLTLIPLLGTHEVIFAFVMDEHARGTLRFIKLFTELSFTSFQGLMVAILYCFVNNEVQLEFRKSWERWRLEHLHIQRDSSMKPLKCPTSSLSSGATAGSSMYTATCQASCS
GLP1R inv ag – qHTS of GLP-1 Receptor Inverse Agonists (Inhibition Mode). 1.6% of 410,000 active. Glucagon-like peptide 1 receptor (Homo sapiens), P43220. AID 624417, 2012. HEK293 GLP-1R CRE-luciferase, luminescence, 24 h; GLP-1R form is constitutively active. Potency, µM (titrated, usually from 38.3 µM), for inactives: top-dose activity change, negative = inhibition, hits mostly inhibitors; also: potency is read from the fitted curve at half-maximal effect; % is scaled to controls: 0 for no effect and ±100 for the full control effect; nearly all actives have a fitted effect of over 55% in size
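Cells are plated, allowed 12 hours at 37 deg C, then treated with compounds for 24 hr before luciferase detection reagent is added and luminescence is read after 12 min at room temperature. The HEK293 line carries constitutively active GLP-1R with a cAMP-responsive reporter.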
DRD3 antagonist – qHTS of D3 Dopamine Receptor Antagonist: qHTS; AID 652054, 2013; max response, negative = inhibition, %; 2.5% of 360,000 active; D(3) dopamine receptor (Homo sapiens), P35462; D3R cells, DiscoveRx beta-arrestin luminescence, antagonist mode; active compounds read low; in the data active = max response below about -50%; inconclusive = no clear call, values can overlap the other calls; also: % is scaled to controls: 0 for no effect and ±100 for the full control effect
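Cells expressing the human receptor were seeded at 1500 cells/well, incubated overnight at 37 degrees C in 5% CO2, then exposed to library compounds with dopamine controls for 90 minutes at 37 degrees C before luminescent detection.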
DRD3 agonist – qHTS of D3 Dopamine Receptor Agonist: qHTS; 0.58% of 410,000 active; max activation, %; AID 652048, 2013; D3R DiscoveRx beta-arrestin cells, luminescence, 90 min; D(3) dopamine receptor (Homo sapiens), P35462; in the data active = max activation above about 30%; also: 0% is about no effect
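Agonist-mode cell screen: cells plated at 1500/well and incubated overnight at 37 °C, then exposed to library compounds for 90 min at 37 °C. Detection reagent was added for 30–60 min at room temperature, and luminescence was read.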
* hit, by the source's call; i = inactive; ? = inconclusive; . = not tested or not shown; ! = not confirmed by another sample; [ ] = remark or other dose. Unless noted, calls follow the shape of the dose curve; as a rule, active = well fitted curve in the direction sought with a large enough effect; inconclusive = small, poorly fitted or top-dose-only effect, or another doubt; inactive = no such curve, though single readings can be large; an effect the other way counts as inactive or inconclusive.

SMILES	ClpP mod	GLP1R cytotox	GLP-1R agonist	GLP1R inv ag	DRD3 antagonist	DRD3 agonist
CC(NCc1cccc(Cl)c1Cl)C(O)c1ccccc1 (stereo unspecified)	1.7%	-1.0%	18.0%	?	-28.7	-35.1
Nc1cccc2c1Cc1cc([N+](=O)[O-])ccc1-2	28.2µM*	0.7%	2.7%	7.6%	-2.7	3.0
COc1ccc(C(=O)C(Cc2ccccc2)N(C)C)cc1 (stereo unspecified)	-5.6%	0.9%	20.9%	4.9%	8.7	-13.0
CCc1nc2c(OCc3ccc(C(F)(F)F)cc3)cccn2c1N(C)C(=O)C(C)C	3.3%	1.9%	2.1%	?	-3.4	-3.6
Clc1ccc(OCC#CCN2CCCC2)cc1	.	0.8%	9.8%	?	-55.5*	-31.4
CC1=NN(c2ccccc2)C(=O)C1/C=C1\C(=O)NC(=O)N(c2cc(C)cc(C)c2)C1=O (stereo unspecified)	25.1µM*	-10.2%	-10.1%	-8.5%	39.6	0.7
N=C(N)SCc1ccc(Cl)cc1Cl	-1.2%	?	-8.3%	7.08µM*	-18.0	0.7
CC(C)(C)NS(=O)(=O)c1ccc(OCC(=O)N2CCN(Cc3ccccc3)CC2)cc1	.	-1.3%	2.0%	-26.3%	-23.1	-2.8
CN(C)c1ccc(N=O)cc1	1.0%	.	.	.	.	.
O=C(N[C@H]1N=C(c2ccccc2F)c2cccc3c2N(CC3)C1=O)c1cc2ccccc2[nH]1	.	.	2.9%	.	.	-8.1
COC(=O)[C@@H]1[C@@H](C(=O)OC)C2(c3ccccc3-c3ccccc32)N(c2ccc(Cl)cc2)N1C#N	-0.9%	-11.2%	-16.2%	3.98µM*	-76.3*	-3.1
COc1ccc(-c2ccc3n2Cc2cnnn2-c2ccccc2-3)cc1	3.6%	-5.6%	-1.4%	0.3%	33.4	11.0
CCN(CC)CCNCC(=O)Nc1ccc(Cl)cc1C(=O)c1ccccc1	-1.4%	-3.9%	-1.8%	?	-55.6*	1.2
O=C(Cc1ccc(Br)cc1)NCc1ccccc1	1.1%	?	0.0%	?	-7.9	-3.3
CC([C@H](O)c1ccccc1)N(C)C (stereo partly specified)	.	.	3.3%	.	.	.
COc1ccc2c3c1O[C@H]1[C@@H](O)C=C[C@H]4[C@@H](C2)N(C)CC[C@@]341	.	.	.	.	.	-4.4
COc1cc(C[C@@H](C)N)c(OC)cc1C	.	.	.	.	.	-14.0
COc1cccc(CN2CC=C(c3ccc(F)cc3)CC2)c1	1.0%	5.9%	-5.3%	?	-77.5*	-26.2
CCCCN(Cc1ccccc1)C1CCN(CCc2ccccc2)CC1	.	-2.1%	0.9%	10µM*	?	-25.4
CCN1CCN(Cc2ccccc2C)CC1	-1.7%	5.4%	5.5%	1.3%	-65.7*	-12.9
CCCOP(=O)(OCCC)C(Nc1ccc(C(C)C)cc1)c1ccc([N+](=O)[O-])cc1 (stereo unspecified)	1.5%	?	1.9%	?	-12.3	-10.6
Cc1ccccc1CCNCc1ccc(Br)cc1	.	-22.4%	18.2%	?	-58.7*	-4.0
CCC1(C)Cc2ccccc2-c2c1c(=O)n(Cc1ccccc1)c1nnnn21 (stereo unspecified)	31.6µM*	-3.2%	-0.6%	-15.2%	0.0	-11.5
Cc1ccc(-c2csc(-c3c[nH]c4ccccc34)n2)c(C)c1	?	?	-19.9%	10µM*	8.1	-8.3
CC(C)c1ccc(Oc2cccc3c2S(=O)(=O)N(C2CCCC2)CC(COCc2ccccc2)O3)cc1 (stereo unspecified)	-3.7%	-0.7%	6.3%	5.62µM*	0.0	-26.3
SMILES	ClpP mod	GLP1R cytotox	GLP-1R agonist	GLP1R inv ag	DRD3 antagonist	DRD3 agonist
COC(=O)C(O)(c1ccc(NC(=O)c2cccs2)cc1)C(F)(F)F (stereo unspecified)	0.3%	5.5%	-2.6%	-17.8%	-62.0*	-15.9
COc1ccc(CCNCc2ccc(Br)cc2)cc1OC	-0.2%	4.3%	-2.7%	-23.8%	-60.0*	-15.3
Cc1ccc(N2C(=O)NC(=O)/C(=C/C=C/c3ccco3)C2=O)cc1	-2.4%	1.0%	-26.6%	?	?	0.6
COCCCn1c(N)c(C(=O)OC(C)COC)c2nc3ccccc3nc21 (stereo unspecified)	?	425.4%	1.3%	27.8%	46.2	3.9
NC(=NCCCCCCN=C(N)/N=C(\N)Nc1ccc(Cl)cc1)/N=C(\N)Nc1ccc(Cl)cc1	-0.7%	?	-0.8%	?	-51.4*!	-60.4
CC12CN3CC(c4ccccc4)(CN(C1)C31CCCCC1)C2=O	12.6µM*	14.4%	0.4%	7.6%	-3.4	8.1
O=C(Nc1ccc(Cl)cc1)Nc1ccc(Cl)c(Cl)c1	-1.1%	-22.9%	-3.5%	?	12.1	13.0
BrCCc1ccccc1	-0.8%	-4.7%	-6.8%	-0.6%	-98.8*	-92.5
COc1ccc(C(CNC(=O)c2ccc3c(c2)CCC3)N(C)C)cc1 (stereo unspecified)	.	-2.9%	11.9%	?	-80.6*	-12.3
CC(CN1CCNCC1)(NS(=O)(=O)c1ccccc1)c1ccccc1 (stereo unspecified)	-0.6%	?	-5.7%	3.55µM*	-71.4*	-17.0
CC1(C)S[C@@H]2[C@H](N)C(=O)N2[C@H]1C(=O)O	.	.	.	.	.	4.5
COc1ccc(CN2CCCC(C(=O)c3ccccc3SC)C2)cc1O (stereo unspecified)	-3.8%	-18.7%	2.4%	?	-60.7*	-7.1
CC1Cc2cc(S(=O)(=O)N(Cc3ccccc3)C(C)C)ccc2N1C(=O)C1CCC1 (stereo unspecified)	-0.9%	0.2%	.	?	.	-10.5
O=c1[nH]c2ccccc2n1C1CCN(C(c2ccccc2OC(F)(F)F)c2nnnn2-c2ccc3c(c2)OCCO3)CC1 (stereo unspecified)	0.5%	?	-6.4%	?	13.3	34.8*
O=C(CCc1ccccc1)NC(NC(=S)Nc1ccc(Cl)cc1)C(Cl)(Cl)Cl (stereo unspecified)	1.6%	?	-22.8%	?	?	-5.9
CCC1=CCN(CCc2c(C)[nH]c3ccccc23)CC1	-4.8%	1.2%	5.6%	?	-63.4*	-56.0
Cc1cccc(C)c1NC(=O)C(c1ccccc1F)n1c(=O)c(-c2cc3ccccc3[nH]2)nc2ccccc21 (stereo unspecified)	27.5%	i	.	?	32.2	14.9
C[C@@H]1CN([C@H](C)CO)S(=O)(=O)c2ccc(C#CC3CCCC3)cc2O[C@H]1CN(C)C(=O)Cc1ccccc1	-2.5%	?	-1.8%	?	8.7	0.5

High-throughput results deposited in PubChem BioAssay by National Center for Advancing Translational Sciences (NCATS).
